TDP-43 tox inh = qHTS of TDP-43 Inhibitors: NCGC Sytravon Library Screen | yeast TDP-43 toxicity rescue, BacTiter-Glo growth, 24 h | Potency, µM (doses to about 46.1 µM), most hits filed as activators | actives 0.45% (n = 45,000) | AID 1347073, 2019; active means well fitted activation curve with a large enough effect; further: 0% is about no effect; nearly all actives have a fitted effect of over 55% in size
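TDP-43-expressing yeast, pregrown in raffinose, seeded at OD600 0.02 in galactose medium with compound for 24 hr at 30 deg C. Growth read by BacTiter-Glo luminescence, so rescue of toxicity appears as activation.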
The depositor's hits bear a star; i = inactive. The full list was thinned out, with hits kept by preference. Potency means the concentration at half of the fitted maximal effect.

SMILES	TDP-43 tox inh
Cn1nnnc1SCC(=O)Nc1cc(C(F)(F)F)ccc1N1CCOCC1	i
CCc1ccc(/C=N\n2cnnc2)cc1	i
Cc1ccc(C)c(CN2C(=O)c3ccccc3S(=O)(=O)c3ccc(C(=O)NCc4ccccc4)cc32)c1	i
Cc1ccc(C2CC(c3cccs3)=NN2C(=O)CCl)cc1 (stereo not drawn)	13µM*
O=C(CSc1nc2cc(Cl)ccc2s1)NCc1ccc2c(c1)OCO2	i
CSc1nc2sc3c(c2c(=O)n1-c1ccc(C)cc1)CCCC3	i
Cc1ccc(OCC(=O)Nc2ccc3nn(-c4ccc(Cl)cc4)nc3c2)cc1	i
Nc1c(O)ccc2c1C(=O)c1ccccc1C2=O	i
CC(=O)c1ccc2c(c1)OCCOCCOc1ccccc1OCCOCCO2	16µM*
CCOc1cc(/C=C2/C(=O)ON=C2C)ccc1OCc1ccccc1	i
CCN(CC)C(=O)Cn1c(=O)n(CCCCCC(=O)NCc2ccc3c(c2)OCO3)c(=O)c2sccc21	i
CCCCN(CCCC)CC(O)COc1ccc(Br)cc1 (stereo not drawn)	i
CC(=O)Nc1sc(NC(=O)c2ccco2)nc1-c1cccs1	i
CC1(C(=O)NCc2ccc(C(F)(F)F)cc2)CCN1Cc1ccc(-c2ccccc2)o1 (stereo not drawn)	i
CCOC(=O)c1oc2c(c1C)-c1nn(Cc3cccc(Cl)c3)cc1CC2	i
O=C(NCc1cccc(Cl)c1)c1ccc(-c2ccc(F)c(F)c2)c2ccoc12	i
O=C(NCc1ccc(F)c(F)c1)c1cccc2c(-c3cccnc3)coc12	10µM*
O=C(c1ccc(Cl)c(S(=O)(=O)N2CCCC2)c1)N1CCN(c2ccccc2F)CC1	i
CCN(CC)C(=O)Cn1c(=O)n(CCCCCC(=O)NCc2ccccc2Cl)c(=O)c2sccc21	i
CC1CCN(C2CC(=O)N(c3ccccc3)C2=O)CC1 (stereo not drawn)	i
O=S(=O)(NCCC(c1ccc(F)cc1)c1ccco1)c1ccccc1 (stereo not drawn)	18µM*
CCc1ccc(Nc2nc(-c3cc4cccc(OC)c4oc3=O)c(CC)s2)cc1	i
CCOC(=O)c1cccc(NC(=O)C2=C(C)C(=O)OC23CCCCC3)c1	i
COc1ccc(-c2nc(CNS(=O)(=O)c3ccccc3)cs2)cc1	i
COc1ccc(-n2nc(C(=O)NCC(=O)N3CCC(C)CC3)c3ccccc3c2=O)cc1Cl	18µM*
SMILES	TDP-43 tox inh
Cc1ccccc1-c1nc(NC(=O)CSc2ncnc3sc4c(c23)CCCC4)ns1	i
CCOc1ccc(CNC(=O)C2CCN(c3nnc(-n4c(C)ccc4C)s3)CC2)cc1	i
CC1=C(C(=O)NC(C)CCc2ccccc2)C2(CCC(C)CC2)OC1=O (stereo not drawn)	i
O=C(Nc1nccs1)c1cc2c(s1)CCCCC2	7.1µM*
Cc1cccc(NC(=O)CN2C(=O)C(c3ccc(F)cc3)=NC23CCCCCC3)c1C	i
O=C(Nc1cccc(Cl)c1)c1ccc2c(c1)OCCO2	i
Cc1cccc(NC(=O)Cn2nnc(-c3nc(-c4ccncc4)no3)c2N)c1	i
CC(C)(C)c1ccc(-c2nc(NC(=O)CSc3ncnc4sc5c(c34)CCCC5)ns2)cc1	i
Cc1cccn2c(=O)c3cc(C#N)c(=O)n(-c4nnc(SCc5ccc(Cl)cc5)s4)c3nc12	i
CC(C)CNC(=O)C1(C)CCCCCN1C(=O)c1cc(C#N)cs1 (stereo not drawn)	i
CCOc1cc(-c2nc(C)c(C(C)=O)n2O)ccc1OCC(=O)Nc1ccccc1	11µM*
Clc1nc2ccccc2nc1-c1ccccc1	i
Cc1cccc(OCc2ccc(-c3nc(C#N)c(NCCN(C)C)o3)o2)c1	i
Cc1ccc(/C=C/C(=O)OCn2nnc3ccccc3c2=O)o1	14µM*
CCOc1ccc(NC(=O)CNC(=O)COc2ccccc2)cc1	i
Cc1c(-c2nc(-c3ccc4c(c3)OCO4)no2)nnn1-c1cccc(C(F)(F)F)c1	i
Cc1ccc(NC(=O)Cn2nnc(-c3nc(-c4ccncc4)no3)c2N)cc1	i
O=C(Nc1ccc2ccccc2c1)c1ccccc1O	i
Cc1cc(C)cc(NC(=S)NCC2CCN(C(C)c3ccccc3)C2)c1 (stereo not drawn)	i
COc1ccc(-c2nc(CNS(=O)(=O)c3cccc(F)c3)cs2)cc1	16µM*
O=C(CSc1nccn1C1CCCC1)Nc1ccccc1	i
CC(C)COc1ccc(C(=O)Nc2scc(-c3ccc(Br)cc3)c2C(=O)OC(C)C)cc1	i
Cc1ccc(NC(=O)CN2C(=O)C(c3ccccc3)=NC23CCCCC3)cc1C	i
Cc1ccc(CNC(=O)C2CCCN(c3nnc(-n4c(C)ccc4C)s3)C2)cc1 (stereo not drawn)	i
O=C(COc1ccc2ccccc2c1)NNC(=O)C(=O)Nc1ccccc1	i
SMILES	TDP-43 tox inh
CCN1CCN(C(=O)c2ccc3c(c2)N(Cc2cc(C)ccc2C)C(=O)c2ccccc2S3(=O)=O)CC1	i
COc1cc2c(cc1OC)CN(C(=O)Nc1ccccc1)CC2	i
CC1CN(C(=O)N2c3ccccc3Sc3ccccc32)CC(C)O1 (stereo not drawn)	13µM*
CCOc1ccccc1CNC(=O)CCCN1C(=O)COc2ccc(C)cc21	i
CCc1c(C)nc2nncn2c1Nc1ccc(Cl)cc1	i
COc1ccc(/C=N/NC(=O)Cn2cnc3c2c(=O)n(C)c(=O)n3C)cc1	i
O=c1c2sccc2n(Cc2cc(=O)n3ccccc3n2)c(=O)n1-c1cc(F)ccc1F	i
Fc1ccccc1-n1ncc2c1ncn1nc(Cc3ccccc3)nc21	11µM*
Cc1cccc(Nc2c3c(nc4nncn24)CCC3)c1	i
CN(Cc1ccccc1)c1ccc(C(=O)O)cc1[N+](=O)[O-]	16µM*
COc1ccc(C)cc1Nc1nc(-c2c[nH]c3ccccc23)cs1	i
COc1ccc2c(c1)-c1nc(NC(=O)c3cc(OC)c(OC)c(OC)c3)sc1CC2	i
O/N=C/c1ccc(OCc2ccccc2)c(Cl)c1	10µM*
COC(=O)c1ccccc1NC(=O)[C@H]1O[C@@H]2OC(C)(C)O[C@@H]2[C@H]2OC(C)(C)O[C@H]21	i
COC(=O)c1ccc(NC(=O)Cn2cnc3c2c(=O)n(C)c(=O)n3C)cc1	i
CN(C)CCCNc1cc(C(C)(C)C)nc2c(-c3ccccc3)cnn12	i
Nc1c(C(=O)Nc2ccccc2)nnn1Cc1ccc(F)cc1Cl	i
CC(C)Oc1ccc(/C=N/NC(N)=S)cc1	13µM*
COc1ccc(Nc2nc3cc(-c4ccccc4C)sc3c(=O)n2C)cc1OC	20µM*
Cn1cc(/C=N/NC(N)=S)c2ccccc21	i
COc1ccccc1-c1cn(C(C)(C)C)nc1C	11µM*
Oc1c(Cl)cc(Cl)cc1/C=C/c1ccc2cccc(O)c2n1	i
CN(C(=O)Cn1c(=O)n(CCC(=O)NCc2ccc3c(c2)OCO3)c(=O)c2sccc21)c1ccccc1	i
S=C(Nc1ccc(Cl)cc1)c1nc2ccccc2[nH]1	10µM*
CC(=O)c1ccc(Sc2nnnn2-c2ccccc2)c([N+](=O)[O-])c1	20µM*
COc1ccccc1OCC(=O)NCCSCc1ccccc1Cl	i
CCCCn1cnc2cc(NC(=O)c3cc(OC)c(OC)c(OC)c3)ccc21	i
COCCn1c(-c2ccc(Cl)cc2Cl)nc2c(c(=O)c3ccccc3n2C)c1=O	i
CNc1cncc(-c2ccccc2CO)n1	i

High-throughput results (PubChem)
